Assay results taken from PubChem BioAssay (NCI).
This is part of a sample that, as a whole, favours compounds with a hit. Of some 83,000 tested, about 20% had one in any assay.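 48-hour exposure, single concentration, 96-well plates; percent growth endpoint where 0 means no net growth. Active: below 10.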 A number with no mark means an inactive call. Activity calls are given as the source filed them.

Experiments:
Test in all cases: NCI-60 one-dose screen, 48 h (100 = growth as untreated, 0 = no growth, -100 = all killed)
Settings in all cases: 10 µM unless noted
SR leukemia = test system: SR leukemia
RPMI-8226 leukemia = test system: RPMI-8226 leukemia
OVCAR-8 ovarian = test system: OVCAR-8 ovarian
OVCAR-5 ovarian = test system: OVCAR-5 ovarian
OVCAR-4 ovarian = test system: OVCAR-4 ovarian
SK-OV-3 ovarian = test system: SK-OV-3 ovarian
IGROV1 ovarian = test system: IGROV1 ovarian
OVCAR-3 ovarian = test system: OVCAR-3 ovarian
HS 578T breast = test system: HS 578T breast
NCI/ADR-RES ovarian = test system: NCI/ADR-RES ovarian

Question: How did the growth (SR leukemia) turn out when CCCCCCNC(=O)c1cc(NCc2cc(O)ccc2O)ccc1O was run?
Answer: 7.38% (active)

Question: What about the growth (RPMI-8226 leukemia) of the same compound?
Answer: -12.3% (active)

Question: And the growth (OVCAR-8 ovarian)?
Answer: 30.9%

Question: What about the growth (OVCAR-5 ovarian) of the same compound?
Answer: 77.5%

Question: What about the growth (OVCAR-4 ovarian) of the same compound?
Answer: 66.5%

Question: What about the growth (SK-OV-3 ovarian) of the same compound?
Answer: 74.5%

Question: And the growth (IGROV1 ovarian)?
Answer: 70.7%

Question: What about the growth (OVCAR-3 ovarian) of the same compound?
Answer: 27.4%

Question: And the growth (HS 578T breast)?
Answer: 70.5%

Question: And the growth (NCI/ADR-RES ovarian)?
Answer: 59.2%

Question: With Clc1ccc2[nH]c3c(NCCCN4CCOCC4)ncnc3c2c1 as the compound, how does the growth (SR leukemia) read?
Answer: -24.2% (active)

Question: What about the growth (RPMI-8226 leukemia) of the same compound?
Answer: 52.6%

Question: And the growth (OVCAR-8 ovarian)?
Answer: 66.5%

Question: And the growth (OVCAR-5 ovarian)?
Answer: 90.8%

Question: And the growth (OVCAR-4 ovarian)?
Answer: 77.5%

Question: And the growth (SK-OV-3 ovarian)?
Answer: 81.5%

Question: What about the growth (IGROV1 ovarian) of the same compound?
Answer: 63.1%

Question: What about the growth (OVCAR-3 ovarian) of the same compound?
Answer: 85.3%

Question: And the growth (HS 578T breast)?
Answer: 102%

Question: And the growth (NCI/ADR-RES ovarian)?
Answer: 65.9%

Question: For CC(=O)Nc1cccc(C2=CC(c3ccc(C)cc3)n3ncnc3N2)c1 (configuration not stated), which growth (SR leukemia) is on record?
Answer: 78.8%

Question: What about the growth (RPMI-8226 leukemia) of the same compound?
Answer: 73.8%

Question: What about the growth (OVCAR-8 ovarian) of the same compound?
Answer: 101%

Question: What about the growth (OVCAR-5 ovarian) of the same compound?
Answer: 95.2%

Question: What about the growth (OVCAR-4 ovarian) of the same compound?
Answer: 103%

Question: And the growth (SK-OV-3 ovarian)?
Answer: 133%

Question: And the growth (IGROV1 ovarian)?
Answer: 114%

Question: And the growth (OVCAR-3 ovarian)?
Answer: 101%

Question: What about the growth (HS 578T breast) of the same compound?
Answer: 92.8%

Question: What about the growth (NCI/ADR-RES ovarian) of the same compound?
Answer: 97.6%

Question: With Cn1ccc(Cc2cnc(N)s2)n1 as the compound, how does the growth (SR leukemia) read?
Answer: 88.7%

Question: What about the growth (RPMI-8226 leukemia) of the same compound?
Answer: 101%

Question: What about the growth (OVCAR-8 ovarian) of the same compound?
Answer: 94.5%

Question: What about the growth (OVCAR-5 ovarian) of the same compound?
Answer: 106%

Question: And the growth (OVCAR-4 ovarian)?
Answer: 99.4%

Question: And the growth (SK-OV-3 ovarian)?
Answer: 99.7%

Question: And the growth (IGROV1 ovarian)?
Answer: 111%

Question: What about the growth (OVCAR-3 ovarian) of the same compound?
Answer: 106%

Question: What about the growth (HS 578T breast) of the same compound?
Answer: 93.5%

Question: And the growth (NCI/ADR-RES ovarian)?
Answer: 102%

Question: What does the source list for CCN(CC)CC(=O)Nc1cccc(C(=O)OC(C)C)c1?
Answer: growth (SR leukemia): 95.2%; growth (RPMI-8226 leukemia): 105%; growth (OVCAR-8 ovarian): 108%; growth (OVCAR-5 ovarian): 104%; growth (OVCAR-4 ovarian): 103%; growth (SK-OV-3 ovarian): 101%; growth (IGROV1 ovarian): 104%; growth (OVCAR-3 ovarian): 103%; growth (HS 578T breast): 120%; growth (NCI/ADR-RES ovarian): 97%

Question: What does the source list for CCN(CC)c1ccc(Nc2ccc(CC(=O)c3ccccc3)cc2)cc1?
Answer: growth (SR leukemia): 55.3%; growth (RPMI-8226 leukemia): 49.9%; growth (OVCAR-8 ovarian): 84.8%; growth (OVCAR-5 ovarian): 98.3%; growth (OVCAR-4 ovarian): 87.8%; growth (SK-OV-3 ovarian): 97.8%; growth (IGROV1 ovarian): 88.4%; growth (OVCAR-3 ovarian): 84.3%; growth (HS 578T breast): 81.1%; growth (NCI/ADR-RES ovarian): 73.6%

Question: CCOC(=O)C1C(=O)C=C(c2cnccn2)CC1c1ccc(OC)c(OC)c1 (configuration not stated) was tested. Which growth (SR leukemia) did it give?
Answer: 89.6%

Question: What about the growth (RPMI-8226 leukemia) of the same compound?
Answer: 90%

Question: What about the growth (OVCAR-8 ovarian) of the same compound?
Answer: 92.3%

Question: What about the growth (OVCAR-5 ovarian) of the same compound?
Answer: 103%

Question: And the growth (OVCAR-4 ovarian)?
Answer: 109%

Question: What about the growth (SK-OV-3 ovarian) of the same compound?
Answer: 82.2%

Question: What about the growth (IGROV1 ovarian) of the same compound?
Answer: 105%

Question: What about the growth (OVCAR-3 ovarian) of the same compound?
Answer: 106%

Question: And the growth (HS 578T breast)?
Answer: 99.8%

Question: And the growth (NCI/ADR-RES ovarian)?
Answer: 98.2%

Question: What does the source list for CCCCCCCSc1ccc(C(=O)O)cc1?
Answer: growth (SR leukemia): 104%; growth (RPMI-8226 leukemia): 92.1%; growth (OVCAR-8 ovarian): 95.7%; growth (OVCAR-5 ovarian): 110%; growth (OVCAR-4 ovarian): 93.9%; growth (SK-OV-3 ovarian): 102%; growth (IGROV1 ovarian): 101%; growth (HS 578T breast): 128%; growth (NCI/ADR-RES ovarian): 109%

Question: How did the growth (SR leukemia) turn out when C=CCO[C@H]1CO[C@H]2[C@@H]1OC[C@@H]2Oc1ccc(Nc2ccnc(Nc3ccc(O[C@H]4CO[C@H]5[C@@H]4OC[C@@H]5OCC=C)c(Cl)c3)n2)cc1Cl was run?
Answer: -1.74% (active)

Question: And the growth (RPMI-8226 leukemia)?
Answer: -32.7% (active)

Question: And the growth (OVCAR-8 ovarian)?
Answer: -4.18% (active)

Question: And the growth (OVCAR-5 ovarian)?
Answer: -55.7% (active)

Question: What about the growth (OVCAR-4 ovarian) of the same compound?
Answer: -86.7% (active)

Question: What about the growth (SK-OV-3 ovarian) of the same compound?
Answer: 115%

Question: And the growth (IGROV1 ovarian)?
Answer: -94.1% (active)

Question: And the growth (HS 578T breast)?
Answer: -38.6% (active)

Question: What about the growth (NCI/ADR-RES ovarian) of the same compound?
Answer: -63.6% (active)

Question: For O=c1oc2ccc(Cl)cc2cc1-c1cs/c(=N/N=C\c2ccc(Cl)cc2)n1/N=C/c1ccc(Cl)cc1, which growth (SR leukemia) is on record?
Answer: 83.4%

Question: And the growth (RPMI-8226 leukemia)?
Answer: 103%

Question: What about the growth (OVCAR-8 ovarian) of the same compound?
Answer: 96.5%

Question: And the growth (OVCAR-5 ovarian)?
Answer: 107%

Question: What about the growth (OVCAR-4 ovarian) of the same compound?
Answer: 98.5%

Question: And the growth (SK-OV-3 ovarian)?
Answer: 111%

Question: What about the growth (IGROV1 ovarian) of the same compound?
Answer: 108%

Question: What about the growth (OVCAR-3 ovarian) of the same compound?
Answer: 106%

Question: And the growth (NCI/ADR-RES ovarian)?
Answer: 106%
